HT1080NT lethal: kills 2HG-producing HT-1080-NT fibrosarcoma cells; HT-1080-NT fibrosarcoma viability, CellTiter-Glo ATP luminescence, 48 h; Potency, µM (doses to about 46.1 µM), inactives show top-dose activity, negative = less viability, most hits filed as cytotoxic; 1.6% of 360,000 active; AID 686970;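 also: NT is the 2HG producing partner of a matched IDH1 knockdown line; potency is read from the fitted curve at half-maximal effect; 0% = DMSO-treated cells and -100% = media-only wells without cells; nearly all actives have a fitted effect of over 55% in size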
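Compounds were tested in concentration-response format on HT-1080-NT cells for 48 hours at 37 degrees C. Cell viability came from CellTiter-Glo luminescence; curves were classified by r2, response magnitude and activity.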
HT1080 IDH1KD tx: toxicity to HT-1080 IDH1 knockdown cells (counter line). HT-1080 IDH1 knockdown viability, ATP luminescence, 48 h. Potency, µM (titrated, usually from 46.1 µM), without a hit: at the highest dose activity, negative = toxicity, most hits filed as cytotoxic. 2% of 360,000 active. AID 686971;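 also: potency is read from the fitted curve at half-maximal effect; 0% = DMSO wells and -100% = cell-free medium wells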
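HT-1080-IDH1KD cells (IDH1 knocked down), 750/well in RPMI with 5% FBS, treated with compound 48 h at 37 degrees C. Viability by CellTiter-Glo luminescence, normalised to DMSO and no-cell wells; concentration-response curves classed.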
TGFb inhibitor: TGF-b pathway inhibition. HepG2 CAGA-GFP TGF-b/SMAD3 reporter, GFP fluorescence, 18 h; TGF-beta stimulated, 500 pg/mL final. Potency, µM (doses to about 46.1 µM), for inactives: top-dose activity, negative = inhibition, most hits filed as inhibitors. 1.2% of 410,000 active. AID 588855; also: potency is read from the fitted curve at half-maximal effect; % is scaled to controls: 0 for no effect and ±100 for the full control effect; nearly all actives have a fitted effect of over 65% in size
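GFP signal (ex488/em500-530) from TGF-beta-stimulated HEPG2 CAGA-GFP cells, 500 pg/mL final, 18 h at 37 degrees C in DMEM plus 1% FBS, normalized to unstimulated and DMSO-stimulated controls.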
Giardia killer: kills Giardia lamblia | 0.15% of 340,000 active | Giardia lamblia trophozoite viability | AID 540267 | activity change, % at 7.66 µM, hits read low; in the data active = activity change below about -80%; inconclusive = between about -30% and that limit;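 also: parasites exposed to compound for two days anaerobically before the ATP read; % is scaled to controls: 0 for no effect and ±100 for the full control effect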
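Media and compound were dispensed first, then trophozoites at 100 cells/well; plates sat 48 hrs at 37 deg C without oxygen before ATP luminescence reagent was added and read after 15-30 min at room temperature.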
HepG2 tox: counter-screen for TGF-b inhibitors: cytotoxicity in HepG2 cells; HepG2 CAGA-GFP viability, ATP luminescence, 18 h; Potency, µM (highest dose often 46.1 µM), for the others: at the highest dose activity change, negative = cytotoxicity, most hits filed as cytotoxic; 0.76% of 410,000 active; AID 588856; also: potency is read from the fitted curve at half-maximal effect
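HepG2 CAGA-GFP cells (1000/well, DMEM with 1% FBS) received compound, then TGF-beta at 500 pg/mL final, and were incubated 18 hours at 37 degrees C. Viability was read by CellTiter-Glo luminescence. Media-only wells were set as complete cell-killing and DMSO as no toxicity.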
IL-1B inflam inh: blocks inflammasome-driven IL-1 beta release; THP-1 LPS/ATP IL-1B secretion, AlphaLISA, 16 h; active compounds read low; activity change, % at 57.5 µM; 4.7% of 360,000 active; in the data active = activity change below about -50%; inconclusive = mostly about -30% to -49%; also: % is scaled to controls: 0 for no effect and ±100 for the full control effect
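Secreted IL-1B measured by AlphaLISA bead assay after 16 h compound exposure of THP-1 cells; compounds (final up to 57.5 uM) added 1 h before LPS (250 ng/mL) and ATP (1.25 mM) stimulation; lower signal means less secretion.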
* hit, by the source's call. Hits are enriched below; roughly 6.5% of the tested compounds scored in any of these assays. Unless noted, calls follow the shape of the dose curve; as a rule, active = well fitted curve in the direction sought with a large enough effect; inconclusive = small, poorly fitted or top-dose-only effect, or another doubt; inactive = no such curve, though single readings can be large; an effect the other way counts as inactive or inconclusive.

Results for C[C@@H]1CN([C@@H](C)CO)C(=O)Cc2cc(NC(=O)Nc3ccc(C(F)(F)F)cc3)ccc2O[C@@H]1CN(C)S(=O)(=O)c1ccc(Cl)cc1 ?
HT1080NT lethal: inconclusive; HT1080 IDH1KD tx: 23µM*; TGFb inhibitor: inconclusive; Giardia killer: 45; HepG2 tox: -44%; IL-1B inflam inh: inconclusive

How did CC1C(=O)N2CCCc3cc(NC(=O)C(=O)NCCCc4ccccc4)cc1c32 (configuration not stated) do in these assays?
HT1080NT lethal: -8%; HT1080 IDH1KD tx: -19%; TGFb inhibitor: -3%; Giardia killer: 7; HepG2 tox: -41%; IL-1B inflam inh: 7

How did Cc1cc(-c2ccccc2)nc2oc(C(=O)NN)c(N)c12 do in these assays?
HT1080NT lethal: -2%; HT1080 IDH1KD tx: -10%; TGFb inhibitor: inconclusive; Giardia killer: 14; HepG2 tox: -25%; IL-1B inflam inh: 25

Results for Cc1ccc2cc(CN(CCN(C)C)C(=S)Nc3ccccc3)c(=O)[nH]c2c1C ?
HT1080NT lethal: -16%; HT1080 IDH1KD tx: -9%; TGFb inhibitor: -8%; Giardia killer: 22; HepG2 tox: -13%; IL-1B inflam inh: -85*

Results for CCO[C@H]1OC(C(=O)N2CCN(Cc3ccc4c(c3)OCO4)CC2)=C[C@@H](c2csc3ccccc23)[C@@H]1CCCO ?
HT1080NT lethal: inconclusive; HT1080 IDH1KD tx: inconclusive; TGFb inhibitor: inconclusive; Giardia killer: 17; HepG2 tox: -5%; IL-1B inflam inh: -61*

Results for O=C(NCCN1CCOCC1)c1ccc(/C=C2\Sc3ccccc3N(Cc3ccccc3F)C2=O)cc1 ?
HT1080NT lethal: -11%; HT1080 IDH1KD tx: -29%; TGFb inhibitor: inconclusive; Giardia killer: -28; HepG2 tox: -49%; IL-1B inflam inh: -5

How did CCN(CC)C(=O)[C@H]1C[C@H](CC(=O)NCCCn2ccnc2)C(=O)N2CCc3c([nH]c4cc(-c5ccco5)ccc34)[C@]12C do in these assays?
HT1080NT lethal: -1%; HT1080 IDH1KD tx: -1%; TGFb inhibitor: -4%; Giardia killer: -12; HepG2 tox: -12%; IL-1B inflam inh: 2

How did NC12CCc3c(no[n+]3[O-])C1(O)CC(c1ccccc1)=[N+]2[O-] (configuration not stated) do in these assays?
HT1080NT lethal: -9%; HT1080 IDH1KD tx: 4%; TGFb inhibitor: -12%; Giardia killer: -7; HepG2 tox: 2%; IL-1B inflam inh: 4

How did Cc1ccc(NC(=O)/C=C/c2ccco2)nc1 do in these assays?
HT1080NT lethal: 0.046µM*; HT1080 IDH1KD tx: 0.0058µM*; TGFb inhibitor: -12%; Giardia killer: 8; HepG2 tox: -3%; IL-1B inflam inh: -29

What do the screens show for `Cc1cccc(/N=C/c2c(O)cc(C)oc2=O)n1`?
HT1080NT lethal: 7%; HT1080 IDH1KD tx: 7%; TGFb inhibitor: 55%; Giardia killer: inconclusive; HepG2 tox: 4%; IL-1B inflam inh: 10

Results for COC(=O)C1=C(C)N(Cc2ccccc2)C(=NCCc2ccccn2)N[C@H]1c1cccc(F)c1 ?
HT1080NT lethal: -12%; HT1080 IDH1KD tx: 0%; TGFb inhibitor: -22%; Giardia killer: 18; HepG2 tox: -22%; IL-1B inflam inh: -55*

How did COc1ccc(Br)cc1S(=O)(=O)N1CCN=C1c1ccccc1 do in these assays?
HT1080NT lethal: 0%; HT1080 IDH1KD tx: 4%; TGFb inhibitor: 8%; Giardia killer: 4; HepG2 tox: 2%; IL-1B inflam inh: 9

What do the screens show for `O=C(Nc1nc2nc(-c3ccccc3)cc(-c3ccccc3)n2n1)c1ccco1`?
HT1080NT lethal: inconclusive; HT1080 IDH1KD tx: 26µM*; TGFb inhibitor: -5%; Giardia killer: 8; HepG2 tox: -22%; IL-1B inflam inh: -4

Results for Cc1ccc(-c2c[n+](Cc3ccc(Cl)c(Cl)c3)c3n2CCC3)cc1 ?
HT1080NT lethal: inconclusive; HT1080 IDH1KD tx: inconclusive; TGFb inhibitor: inconclusive; Giardia killer: -8; HepG2 tox: 3%; IL-1B inflam inh: -79*

How did COc1ccc(C=C2C(=O)c3ccccc3C2=O)cc1O do in these assays?
HT1080NT lethal: 3%; HT1080 IDH1KD tx: -1%; TGFb inhibitor: 13%; Giardia killer: -13; HepG2 tox: -25%; IL-1B inflam inh: 5

Screens as filed in PubChem.
